Data as given in the supplement of paper PMC7801607.

What was measured:
CHO = test: % viability of CHO cells (MTT); higher = less toxic; settings: 48 h
Procedure, shortened: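 For 48 h, attached CHO cells (10^6 cells/well, 200 µL, seeded the night before) were kept in fresh medium carrying compound at 2 or 20 µM. A colorimetric tetrazolium (MTT) assay then gave survival as percent viability versus untreated cells.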

HepG2-A16-CD81 = test: % inhibition of HepG2 viability (CellTiter-Glo); higher = more toxic; settings: 5 µM
[1] = system: Plasmodium falciparum NF54 stage IV/V gametocytes; test: % inhibition of gametocyte viability (PrestoBlue); higher = more inhibition; settings: 48 h
Procedure, shortened: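 Stage IV/V NF54 gametocytes at 2% gametocytaemia and 5% haematocrit (100 µL/well) were treated with compound at 1 or 5 µM and incubated for 48 h at 37 °C under stationary, hypoxic conditions. PrestoBlue (10 µL) was then added for 2 h, and fluorescence at 612 nm was read on 70 µL of transferred supernatant. Percent inhibition of gametocyte viability was normalised to vehicle and kill controls within one run.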

[2] = system: Plasmodium falciparum NF54 asexual blood stage; test: % inhibition of asexual blood stage proliferation (pLDH); higher = more inhibition; settings: 72 h
Procedure, shortened: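 Plasmodium falciparum NF54 ring-stage cultures (1% haematocrit, 2% parasitaemia) were incubated with compound at 2 or 20 µM for 72 h at 37 °C under 4% CO2, 3% O2 and 93% N2. Survival was read at 620 nm with the parasite lactate dehydrogenase assay. Results were reported as percent inhibition of asexual proliferation relative to controls.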

[3] = system: Plasmodium falciparum NF54 stage IV/V gametocytes; test: % inhibition of gametocyte viability (ATP bioluminescence); higher = more inhibition; settings: 24 h
Procedure, shortened: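 Stage IV/V NF54 gametocytes from density gradients (30,000 per well, 96-well plates) were incubated with compound at 1 or 5 µM for 24 h at 37 °C. A single run supplied percent inhibition of gametocyte viability, based on ATP measured with Promega BacTiter Glo and normalised to control wells.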

[4] = system: Plasmodium falciparum NF54 stage IV/V gametocytes; test: % inhibition of gametocyte viability (luciferase reporter); higher = more inhibition; settings: 48 h
Procedure, shortened: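 Stage IV/V gametocytes of the NF54-Pfs16-GFP-Luc line (2% gametocytaemia, 2% haematocrit) were exposed to compound at 1 or 5 µM. Incubation was 48 h at 37 °C, stationary and hypoxic. Luminescence was read on 30 µL lysate plus 30 µL Promega luciferin substrate on a GloMax-Multi+ reader with 10 s integration. Percent inhibition was normalised to DMSO and kill controls from a single run.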

[5] = system: Plasmodium berghei ANKA liver stage in HepG2-A16-CD81; test: % inhibition of liver stage parasite viability (luciferase); higher = more inhibition; settings: 5 µM; 48 h
Procedure: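 Single-concentration screen of the MMV Pandemic Response Box. P. falciparum NF54 asexual blood stages: pLDH assay, 72 h at 37 °C, 2 and 20 µM, n=2. Stage IV/V gametocytes (NF54): luciferase reporter (NF54-Pfs16-GFP-Luc, 48 h), ATP bioluminescence (24 h) and PrestoBlue (48 h) at 1 and 5 µM, n=1. P. berghei liver stage (luciferase in HepG2-A16-CD81, 48 h post infection) at 5 µM, n=4. All normalised to DMSO and kill controls as % inhibition.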
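For % inhibition of HepG2 viability (CellTiter-Glo) in this document: HepG2-A16-CD81 hepatoma cells plated as in the liver-stage assay but without sporozoites, with DMSO wells as negative and 25 µM puromycin as positive control.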

Row | Compound | % viability of CHO cells (CHO; 2 µM) [%] | % viability of CHO cells (CHO; 20 µM) [%] | % inhibition of HepG2 viability (HepG2-A16-CD81) [%] | % inhibition of gametocyte viability ([1]; 1 µM) [%] | % inhibition of gametocyte viability ([1]; 5 µM) [%] | % inhibition of asexual blood stage proliferation ([2]; 2 µM) [%] | % inhibition of asexual blood stage proliferation ([2]; 20 µM) [%] | % inhibition of gametocyte viability ([3]; 1 µM) [%] | % inhibition of gametocyte viability ([3]; 5 µM) [%] | % inhibition of gametocyte viability ([4]; 1 µM) [%] | % inhibition of gametocyte viability ([4]; 5 µM) [%] | % inhibition of liver stage parasite viability [5] [%]
1 | Cc1cc(C)n2nc(C(=O)NS(=O)(=O)c3c(C)cccc3OC(F)(F)F)nc2n1 | 110 | 122 | 8.44 | 33.8 | 85.1 | 33.6 | 59.9 | < 0 | < 0 | 14.1 | 14.2 | 37
2 | CC(C)(C)c1cccc(-c2nc3cc(C(=N)N)ccc3[nH]2)c1O | 98.4 | 106 | -1.3 | < 0 | 41.8 | 21.4 | 79.9 | 0.668 | 3.93 | < 0 | 14.8 | 26.2
3 | COc1ccc(COc2cc3oc(=O)c4cc(C(C)O)ccc4c3cc2OC)cc1 (stereo unspecified) | 81.5 | 74.4 | 6.8 | 11 | 11.6 | 35.7 | 80.4 | 6.77 | < 0 | < 0 | < 0 | 8.21
4 | CCc1cc(CCCOc2c(C)cc(-c3noc(C(F)(F)F)n3)cc2C)on1 | 92.1 | 110 | -0.702 | < 0 | < 0 | 40.1 | 94.3 | 7.22 | 9.64 | 8.61 | 13.1 | 28.7
5 | O=c1[nH]c(=O)n(Cc2cccc(Oc3ccccc3)c2)cc1Nc1ccccc1 | 116 | 65.4 | 7.38 | < 0 | < 0 | -152 | 47.8 | < 0 | < 0 | < 0 | < 0 | -3.63
6 | C=C(C)n1c(=O)n(Cc2ccccc2C)c2ccccc21 | 110 | 56.8 | 3.81 | 4.81 | 0.864 | 16.6 | 48.2 | < 0 | < 0 | < 0 | < 0 | 19.1
7 | CC1(C)Cc2c(C#N)c(SCCc3ccccc3)nc(N3CCOCC3)c2CO1 | 112 | 112 | -1.4 | 9.17 | 45.1 | 17.3 | 89.2 | < 0 | < 0 | < 0 | 3.41 | 18.8
8 | NC(=O)c1ccccc1NC(=O)c1ccc(C(=O)Nc2ccccc2C(N)=O)cc1 | 87.5 | 120 | 0.348 | < 0 | < 0 | 5.85 | 13.6 | < 0 | < 0 | < 0 | 0.0831 | 42
9 | COc1cc(C(C(=O)NC2CCCCC2)N(C(=O)Cc2c[nH]c3ccccc23)c2ccc(C(C)C)cc2)cc(OC)c1OC (stereo unspecified) | 90.8 | 90.4 | 1.92 | 18.7 | 22.7 | 22.1 | 71.8 | < 0 | 7.49 | 1.84 | 18.1 | 18.7
10 | CC[C@H](NC(=O)[C@H](C)NC)C(=O)N1C[C@@H](O)C[C@H]1Cc1c(-c2[nH]c3cc(F)ccc3c2C[C@@H]2C[C@H](O)CN2C(=O)[C@H](CC)NC(=O)[C@H](C)NC)[nH]c2cc(F)ccc12 | 102 | 117 | 15 | 5.89 | 54.9 | 75.7 | 83.1 | 28.6 | 76.9 | 17 | 56 | 37.5
11 | CCC(CC)[C@H](NC(C)=O)[C@@H]1[C@H](O)[C@@H](C(=O)O)C[C@H]1NC(=N)N | 88.2 | 59.8 | -1.38 | < 0 | < 0 | 31 | 22.4 | < 0 | < 0 | 0.62 | 2.25 | 24.4
12 | O=C(Nc1ccc(N2CCN(C(=O)c3ccccc3)CC2)cc1)c1ccc2c(c1)OCO2 | 114 | 113 | 38.8 | 5.65 | < 0 | 62.9 | 44.8 | 0.482 | < 0 | 9.21 | < 0 | 33.5
13 | CC(=O)Nc1cc(NS(=O)(=O)c2ccc(Cl)cc2)cc2c(Cl)n[nH]c12 | 108 | 81.2 | 2.74 | 21.4 | 50 | 20.6 | 75 | 6.24 | 3.03 | < 0 | < 0 | 11.8
14 | CCNC(=O)Nc1cc2c(-c3ccnc(C)c3)ccc(CNC(=O)OC)c2cn1 | 92.8 | 58.1 | 5.56 | < 0 | 27.4 | 0.638 | 33.7 | < 0 | < 0 | < 0 | 5.9 | 25.9
15 | Nc1nc(Nc2ccc3nc(-c4ccc(F)cc4)cc(N)c3c2)cc(-c2ccccc2)n1 | -4.05 | -8.47 | -4.55 | 32.5 | 84.6 | 83 | 96.9 | 95.5 | 95 | 98.5 | 98.6 | 13.6
16 | CCc1nc2ccc(Cl)cn2c1C(=O)NCc1ccc(N2CCC(c3ccc(OC(F)(F)F)cc3)CC2)cc1 | 91.1 | 113 | 7.13 | 22 | < 0 | 31.7 | 102 | < 0 | < 0 | 4.46 | < 0 | 72.1
17 | CC(C)Nc1nc2cc(Cl)c(Cl)cc2n1[C@H]1O[C@@H](CO)[C@H](O)[C@@H]1O | 71.9 | 56.9 | -5.75 | 17.6 | 14 | 66.8 | 55.9 | < 0 | < 0 | < 0 | < 0 | 12.5
18 | C[C@H]1COc2c(N3CCN(C)CC3)c(F)cc3c(=O)c(C(=O)O)cn1c23 | 92.1 | 104 | -1.57 | < 0 | 18 | 15.5 | 39.9 | 1.98 | 1.75 | 18.2 | 0.53 | 11.6
